40 molecules from PubChem BioAssay (Tox21) can be followed below.

Results filed as inconclusive are left out. Values without a mark were called inactive. Activity calls are given as the source filed them. The call rests on the fitted dose curve; in most records, active means well fitted cell-killing curve with a large enough effect in the repeat runs; inconclusive means weak or mixed curves; inactive means no such curve, though single readings can be large or run the other way.
On the % scale 0 is the no-effect control and ±100 the full control effect.

A short description of this assay: qHTS assay to identify small molecule antagonists of the androgen receptor (AR) signaling pathway - cell viability counter screen (AID 743033; further: nearly all actives have a fitted effect of over 45% in size). As to conditions: AR-bla HEK293 viability, CellTiter-Glo luminescence, 16 h; series mostly up to 58.5 µM; activity change, negative = cytotoxicity: at the top concentration. An excerpt:
National Center for Advancing Translational Sciences [NCATS]
NIH Chemical Genomics Center [NCGC]
U.S. Environmental Protection Agency [EPA]
National Institutes of Environmental Health Sciences [NIEHS]
National Toxicology Program [NTP]
U.S. Food and Drug Administration [FDA]
Androgen receptor (AR), a nuclear hormone receptor, plays a critical role in AR-dependent prostate cancer and other androgen related diseases. Endocrine disrupting chemicals (EDCs) and their interactions with steroid hormone receptors like AR may cause disruption of normal endocrine function as well as interfere with metabolic homeostasis, reproduction, developmental and behavioral functions. To identify the compounds that inhibit AR signaling, GeneBLAzer AR-UAS-bla-GripTite cell line (Invitrogen, Carlsbad, CA, USA) containing a beta-lactamase reporter gene under control of an Upstream Activator Sequence (UAS) stably integrated into HEK293 cells was used to screen the Tox21 10K compound library. The cytotoxicity of the Tox21 compound library against the AR-bla cell line was tested in parallel by measuring the cell viability using CellTiter-Glo assay in the same wells.
Tox21 Assay Protocol Summary:
AR-bla cells were dispensed at 2,000 cells/5 uL of assay medium per well into black wall/clear-bottom 1536-well plates using a Multidrop Combi (ThermoFisher Scientific, Waltham, MA) dispenser. After the assay plates were incubated at a 37C and 5% CO2 for 4 hr, 23 nL of compounds dissolved in DMSO, positive controls or DMSO only was transferred to the assay plate by a Pintool station (Kalypsys, San Diego, CA), followed by addition of 1 uL of agonist (R1881) in culture medium using a Bioraptr Flying Reagent Dispenser (FRD) workstation (Beckman Coulter, Indianapolis, IN, USA). The plates were incubated at a 37C and 5% CO2 for 16 h. After 1 uL of LiveBLAzerTM B/G FRET substrate was added using a Bioraptr FRD, the plates were incubated at room temperature for 2 h and fluorescence intensity was measured by an Envision plate reader (PerkinElmer, Shelton, CT). For cell viability readout that measures cytotoxicity, 4 ul/well of CellTiter-Glo reagent was added into the assay plates using a Bioraptr FRD. After 30 min incubation at room temperature, the luminescence intensity in the plates was measured using a ViewLux (PerkinElmer) plate reader.
(In general: qHTS replaces the single test concentration by a dilution series.)
With `CN(C)c1ccc(CCO)cc1`, the “activity change, negative = cytotoxicity” value was 3.22%. Take `Nc1ccccc1S(=O)(=O)c1ccccc1`: the “activity change, negative = cytotoxicity” value is 1.24%. Turning to `Clc1ccc2c(c1)CCc1cccnc1C2=C1CCNCC1`, the “activity change, negative = cytotoxicity” value was -19%.

Turning to `C/C=C/C=C/CO`, the “activity change, negative = cytotoxicity” value is -0.23%. Turning to `CCCCO`, the Potency entry is “inactive”. For `Cc1[nH]c(C)c(Cl)c(=O)c1Cl`, the “activity change, negative = cytotoxicity” value is -33.4%. Turning to `CCCCNc1ccc(C(=O)OCCOCCOCCOCCOCCOCCOCCOCCOCCOC)cc1`, the “activity change, negative = cytotoxicity” value was 1.42% [at 27 µM].

Consider `O=C1CCCCCCCCCCCC(=O)OCCO1`, for which the “activity change, negative = cytotoxicity” value was -16.9%. Same read-out and setting: the result for `COC(C)OC` reads 0.629%. Consider `NCc1ccccc1Sc1ccccc1CO`, for which the “activity change, negative = cytotoxicity” value is -8.91%. In the case of `CN(C)c1ccc(/C=C/c2ccc([N+](=O)[O-])cc2)cc1`, the activity change, negative = cytotoxicity was 7.66% [at 7.04 µM]. Same read-out and setting: for `Cc1cc(C(=O)O)ccc1[N+](=O)[O-]` the value was -1.34%; for `OC(C#CCN1CCCC1)(c1ccccc1)c1ccccc1`, -2.1%; for `COc1cc2nc(N3CCN(C(=O)C4COc5ccccc5O4)CC3)nc(N)c2cc1OC` (stereo not given), -3.1%. As to `CCCCCCCN`, the “activity change, negative = cytotoxicity” value is 0.137% [at 78.9 µM].

Consider `CC1=CCCC(C)(C)C12CCC(C)O2` (stereo not given), for which the “activity change, negative = cytotoxicity” value was 1.15%. `C=CC1CC2C=CC1C2` (stereo not given): the “activity change, negative = cytotoxicity” value was 4.42%. Take `C=CC(=O)OCCOc1ccccc1`: the “activity change, negative = cytotoxicity” value was -6.76%. The same measure, in the same setting: the result for `CC(CSC(=O)c1ccccc1)C(=O)N1C[C@@H](Sc2ccccc2)C[C@H]1C(=O)O` (stereo not given in full) reads 1.35%; that for `O=S(=O)(Oc1ccc(Cl)cc1)c1ccccc1`, 3.99%.

Take `COc1ccc(C(=O)c2ccc(OC)cc2O)c(O)c1`: the “activity change, negative = cytotoxicity” value was -18.5% [at 78.9 µM]. Consider `C[C@H]1C[C@H]2[C@@H]3CCC4=CC(=O)C=C[C@]4(C)[C@@]3(Cl)[C@@H](O)C[C@]2(C)[C@@]1(O)C(=O)CO`, for which the “activity change, negative = cytotoxicity” value is -15.8%. Turning to `Nc1c(CC(=O)O)cccc1C(=O)c1ccc(Br)cc1`, the “activity change, negative = cytotoxicity” value was 6.89%.

As for `NCCCN1CCOCC1`, the “activity change, negative = cytotoxicity” value was 2.5%.

For `CCCCC`, the Potency result was “inactive”. For `CCOC(=O)COC(=O)c1cc(Oc2ccc(C(F)(F)F)cc2Cl)ccc1[N+](=O)[O-]`, the “activity change, negative = cytotoxicity” value is -6.34%.

Consider `C[N+]1(C)CCC(OC(=O)C(O)(c2ccccc2)C2CCCC2)C1` (stereo not given), for which the Potency entry is “inactive”. As to `CCCCC(=O)OCC(=O)[C@H]1[C@H](C)C[C@H]2[C@@H]3C[C@H](F)C4=CC(=O)C=C[C@]4(C)[C@@]3(F)[C@@H](O)C[C@@]21C`, the “activity change, negative = cytotoxicity” value is -11.2%. Consider `CN1CCC(N(Cc2cccs2)c2ccccc2)CC1`, for which the “activity change, negative = cytotoxicity” value was -3.67%. Turning to `C[C@H](CCC(=O)O)[C@H]1CC[C@H]2[C@@H]3CC[C@@H]4C[C@H](O)CC[C@]4(C)[C@H]3C[C@H](O)[C@]12C`, the “activity change, negative = cytotoxicity” value was 2.94%. On the same count and under the same terms, the result for `CCOC(=O)C(F)(F)F` reads 6.44%; that for `CCO[C@H](Cc1ccc(OCCc2ccc(OS(C)(=O)=O)cc2)cc1)C(=O)O`, 0.882%. Same read-out and setting: for `COc1ccc(C(=O)Nc2nc3ccccc3c(NCc3ccccc3)c2C#N)cc1` the value was -12.9%; for `O=C(O)c1ccccc1Cl`, 0.101%. In the case of `N=c1ccn2c(n1)O[C@H]1[C@H](O)[C@@H](CO)O[C@H]12`, the Potency entry was “inactive”. Regarding `CCN(CC)CCOC(=O)C(c1ccccc1)C1CCCCC1` (stereo not given), the “activity change, negative = cytotoxicity” value was -13.1%. Same read-out and setting: for `COC(C)(C)CCO` the value was 4.68%. The same measure, in the same setting: for `O=C(c1ccc(F)cc1)C1CCN(CCn2c(=S)[nH]c3ccccc3c2=O)CC1` the value was -24.2%; for `Cc1ccc(N=Nc2c(O)c(C(=O)O)cc3ccccc23)c(S(=O)(=O)O)c1`, -0.883%; for `O=C(O)c1ccc(-n2nc(-c3ccccc3O)nc2-c2ccccc2O)cc1`, -4.73%.
